Compounds without any hit were thinned out: in the full panel of roughly 79,000, 15% have a hit. A number with no mark means an inactive call. Activity calls are given as the source filed them. Cut-off read from the data, not from the text of the source: active = growth inhibition above about 70%; inactive = the rest.
Legend:
[1] = NCI Yeast Anticancer Drug Screen. Data for the rad50 strain (AID 155);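 note: 0% = growth of vehicle-only cultures of the same strain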; details: S. cerevisiae rad50 strain growth inhibition; at 50.0 µM; active compounds read high
In short: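 Cells are treated with compound, grown, and their growth is then scored against vehicle-only cultures of the same repair-deficient yeast strain.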

[2] = NCI Yeast Anticancer Drug Screen. Data for the mec2-1 strain (AID 157); details: S. cerevisiae mec2-1 strain, at 50.0 µM, active compounds read high
In short: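 Test agents were screened against the mec2-1 yeast strain, with defined DNA repair or cell cycle alteration. Growth was scored as inhibition against vehicle-only controls.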

[3] = NCI Yeast Anticancer Drug Screen. Data for the sgs1 mgt1 strain (AID 161);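 note: 0% = growth of cultures given vehicle only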; details: S. cerevisiae sgs1 mgt1 strain, at 50.0 µM, active compounds read high
In short: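 Inhibition of yeast growth, normalised to vehicle-treated controls, is reported for a strain bearing genetic alterations in DNA damage repair.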

[4] = NCI Yeast Anticancer Drug Screen. Data for the cln2 rad14 strain (AID 165);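 note: 0% = growth equal to vehicle treated cultures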; details: S. cerevisiae cln2 rad14 strain, at 50.0 µM, active compounds read high
In short: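 Growth of compound-exposed yeast (cln2 rad14 genotype) measured and expressed as inhibition relative to vehicle.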

[5] = NCI Yeast Anticancer Drug Screen. Data for the bub3 strain (AID 167); details: S. cerevisiae bub3 mutant strain, at 50.0 µM, active compounds read high
In short: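 Part of a panel of yeast mutants defective in DNA damage repair or cell cycle regulation. Each strain is grown with compound, and inhibition is calculated relative to solvent-treated cultures.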

[6] = NCI Yeast Anticancer Drug Screen. Data for the mlh1 rad18 strain (AID 175); details: S. cerevisiae mlh1 rad18 strain growth inhibition; at 50.0 µM; active compounds read high
In short: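 In this whole-cell yeast screen, a strain with altered DNA damage repair is challenged with compound, and its growth is measured against matched vehicle-treated controls.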

| SMILES | growth inhibition [1] | growth inhibition [2] | growth inhibition [3] | growth inhibition [4] | growth inhibition [5] | growth inhibition [6] |
| --- | --- | --- | --- | --- | --- | --- |
| CCCCC(O)(CCCC)C(C)(C)C | 3.7% | 4.05% | 0.6% | -30.9% | -0.2% | 9.3% |
| C/C(C(=O)O)=C1\N=C(N)NC1=O | -3.25% | -2.9% | -5.5% | -36.9% | -17.9% | -14.4% |
| CCN(c1ccccc1)c1cc2c(cc1[N+](=O)[O-])no[n+]2[O-] | 97.1% (active) | 96.9% (active) | 98.3% (active) | 96.6% (active) | 98.1% (active) | 97.1% (active) |
| O=C(O)Cc1cc(I)c(Oc2ccc(O)cc2)c(I)c1 | -5% | -29.4% | 6.05% | 15.2% | -9.5% | 3.9% |
| Cc1ccc(S(=O)(=O)N2N=C(c3ccccc3)CC2c2ccccc2)cc1 (configuration not stated) | 83.1% (active) | 87.1% (active) | 88.4% (active) | 81% (active) | 82% (active) | 91% (active) |
| COc1cc([N+](=O)[O-])c2ncccc2c1 | -15.9% | -16% | -7.6% | 6.9% | -3.1% | 18.1% |
| COc1ccc(OC)c(CNc2ccc(C(=O)O)cc2)c1 | 11.4% | -1.25% | 15% | -1.9% | 6.75% | 29.6% |
| CC(=O)Nc1ccc(S(=O)(=O)c2ccc(NC(C)=O)s2)s1 | -6.05% | -1.3% | -4.1% | -15.4% | -15.3% | -18.9% |
| c1ccc(C23c4ccccc4C2c2ccccc23)cc1 (configuration not stated) | 14.3% | 11.9% | 22.2% | 10.2% | 18.3% | 13.9% |
| Cc1ccccc1/C=C/C(=O)c1ccccc1 | 45.2% | 24.6% | 40.8% | 1.8% | 11.4% | 20% |
| Cc1ccc(N=CC=C2C=CN(O)C=C2)nc1 | -8% | -10.9% | -0.85% | -19.2% | -19.1% | -10.5% |
| Oc1[nH]c2ccccc2c1N=NC(=S)Nc1cccc(Cl)c1 | -0.35% | 4.4% | 55.5% | 35% | 23.5% | 15.2% |
| CCOC(=O)NC(=S)Nc1ccn(C)c1 | 10.4% | 36.8% | 4.6% | 39.9% | 1.65% | 46.6% |
| CSC(=S)n1nc(-c2ccccc2)c(N=Nc2cccc(Cl)c2Cl)c1-c1ccccc1 | 90.2% (active) | 95.5% (active) | 94% (active) | 94.5% (active) | 93% (active) | 95.2% (active) |
| COc1ccc(-c2onc3ccc(Cl)cc23)cc1 | -9.1% | 4.1% | 17.4% | -63.5% | 7.35% | 21.4% |
| O=C1c2ccccc2C2NCCCN12 (configuration not stated) | -2.55% | -12.3% | -0.4% | -5.65% | -3.55% | 0.9% |
| C=CCS(=O)(=O)c1ccc(Cl)cc1 | 1.95% | 2.25% | -20.5% | -24.6% | 0.95% | -22.2% |
| CCCCCCNC(=O)C1=C(C)NC(C)=C(C(=O)NCCCCCC)C1 | 4.9% | 1.35% | -6.4% | -24.9% | 6.8% | -42.2% |
| c1ccc2c(c1)ccc1cccc[n+]12 | -25.4% | -7.75% | -13% | -12.4% | -16.7% | -36.6% |

| SMILES | growth inhibition [1] | growth inhibition [2] | growth inhibition [3] | growth inhibition [4] | growth inhibition [5] | growth inhibition [6] |
| --- | --- | --- | --- | --- | --- | --- |
| Cc1cc(NCCN(C(C)C)C(C)C)nc(Nc2nc3cc(Cl)c(Cl)cc3[nH]2)n1 | 75.8% (active) | 39.2% | 77.8% (active) | 11.7% | 23.1% | 55.6% |
| CCOC(=O)C(C#N)=C1CC(C)OC(C)C1 (configuration not stated) | 12.3% | 0.65% | 5.85% | -33.6% | 17.4% | 4.15% |
| O=C1CC2(CCCC2)CC(=O)N1 | -11.2% | -11.4% | -15.6% | -29.4% | 6.4% | -8.1% |
| N#CC(C#N)=CNC(=S)c1ccncc1 | -21.1% | -33.6% | -19.6% | 6.7% | -4.85% | -24.2% |
| Nc1nc(N)c(N=Nc2ccccc2[N+](=O)[O-])c(=O)[nH]1 | 5.85% | -15.8% | 2.4% | -4.95% | 11.1% | -1.05% |
| CN(C)c1ccc(C(=O)C2CCCCC2)cc1 | 29.1% | 7.5% | 13.6% | -4.8% | -5.2% | 21.8% |
| O=c1[nH]nc(-c2ccc3c(c2)Cc2ccccc2-3)c2ccccc12 | 12.8% | -0.15% | -23.9% | -1.95% | 10.3% | 17.5% |
| C/C=C(\C)C(=O)OCC1=CCC2CCC(O)N12 (configuration not stated) | 5.75% | 0.05% | 0.1% | 6.05% | 10.1% | 8.55% |
| c1ccc(-c2nc3ccccc3n2CCc2ccncc2)nc1 | 11% | 10.4% | 14% | -14% | 3.2% | 20.9% |
| CCN(CC)c1ccc2c(C)cc(=O)oc2c1 | 6.35% | -10.6% | 6.35% | 3.8% | 12.9% | 0.9% |
| COC(=O)CC12CCCC(C)(CC(=O)N1)C2 (configuration not stated) | 16.4% | 1.25% | 12.5% | 15.8% | -4% | -0.5% |
| O=C(NCCN1CCCC1)Nc1ccccc1Cl | 4.6% | 27.2% | -0.8% | -10.1% | 34.1% | 0.15% |
| Clc1ccc2nsnc2c1 | 14.2% | -12.8% | 24.9% | 16.8% | 18.9% | 35% |
| COc1ccc(C(=O)CC(=O)C2CCCCC2=O)cc1 (configuration not stated) | -12.5% | -12.3% | -3.4% | -19.8% | 19.3% | -9.05% |
| CC(=O)OC1CC(n2cc(C)c(=O)[nH]c2=O)OC1COP(=O)(N1CC1)N1CC1 (configuration not stated) | -9.25% | -1.25% | -2.8% | -6.1% | -22.6% | -3.95% |
| CC1=C(c2ccccc2)CON(c2ccccc2)C1 | -9.3% | -15.1% | -9.2% | -5.4% | 14.8% | -9.2% |
| CCCCOC(=O)NC(=O)c1cn(CCCOC(=O)CCCCCCCCC(=O)OCCCn2cc(C(=O)NC(=O)OCCCC)c(=O)n(C)c2=O)c(=O)n(C)c1=O | -3.9% | -10.9% | -10.7% | 12.2% | 14.3% | -5.55% |
| O=C(O)c1cc(Br)c(O)cc1O | -11.4% | -17.6% | -3.35% | 9.35% | -5.25% | 7% |

From PubChem BioAssay (NCI)
